Inhibition data for 20 molecules are collected here from PubChem BioAssay AID1974 (The Scripps Research Institute Molecular Screening Center, 2009).

In all, about 300,000 compounds went through this assay and about 3,200 (1.1%) were called active. The full list was thinned out, with actives kept by preference. A number with no mark means an inactive call.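 The calls were made as follows: active = inhibition above the campaign mean inhibition plus 3 SD (cut at about 35% in these data); inactive = the rest.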

In this assay the target is Glutathione S-transferase omega-1 (Homo sapiens) (UniProt P78417). The assay is described as follows: human GSTO1 enzyme inhibition – biochemical, fluorescence polarization, counter-screen for RBBP9 inhibitor project, primary screen (AID 1974).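 Also: 0% = GSTO1-1 with DMSO and 100% = wells lacking GSTO1-1 enzyme.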 The following applies: recombinant GSTO1, activity-based probe fluorescence polarization; at 5.96 µM; active compounds read high.
Sequence of Glutathione S-transferase omega-1 (Homo sapiens) (P78417 whole entry, looked up): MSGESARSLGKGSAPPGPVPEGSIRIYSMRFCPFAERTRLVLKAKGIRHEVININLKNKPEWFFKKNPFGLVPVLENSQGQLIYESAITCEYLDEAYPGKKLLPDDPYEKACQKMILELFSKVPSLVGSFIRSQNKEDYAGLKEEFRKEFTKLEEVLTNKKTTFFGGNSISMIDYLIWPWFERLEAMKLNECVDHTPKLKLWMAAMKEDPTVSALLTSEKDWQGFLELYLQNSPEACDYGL
The term inhibition denotes the drop in the measured response relative to a control, in per cent. As to `O=C1NC(=O)N(c2ccccc2)C(=O)/C1=C/c1ccc([N+](=O)[O-])s1`, the inhibition was 38.7% (active).

Regarding `COc1cc(Cn2c(N)c(C(=O)NCc3ccco3)c3nc4ccccc4nc32)cc(OC)c1OC`, the inhibition is -1.75%.

With `CCOC(=O)c1c(N)n(Cc2ccccc2)c2nc3ccccc3nc12`, the inhibition was 77.2% (active).

Take `O=c1c2ccccc2nc(/C=C/c2ccco2)n1-c1ccccc1O`: the inhibition was -8.4%.

For the molecule `CC(=O)Nc1ccccc1C(=O)OCC(=O)c1cccc2ccccc12`, the inhibition was -2.14%.

`Cc1cc(C)cc(NC(=S)NC2CC3CCCC(C2)N3Cc2cccs2)c1` (stereo not given): the inhibition was 0.82%.

In the case of `Cc1cccc(N2C(=O)NC(=O)/C(=C\c3cnn(-c4ccccc4)c3)C2=O)c1`, the inhibition is -2.05%.

Take `CCOC(=O)c1c(N)n(CCN2CCOCC2)c2nc3ccccc3nc12`: the inhibition is -0.71%.

`CCN(CC)CCOC(=O)c1cc2cc(COC)ccc2o1`: the inhibition is 0.13%.

As to `O=C1NC(=O)N(Cc2ccco2)C(=O)/C1=C\c1cccn1CCOc1ccccc1`, the inhibition is 18.6%.

As to `CCNc1nc2[nH]c(=O)c3c(c2s1)OC(N)=C(C#N)C3c1cccs1` (stereo not given), the inhibition is 40.5% (active).

As for `O=C(O)COc1ccccc1/C=C1\C(=O)NC(=O)N(CCC2=CCCCC2)C1=O`, the inhibition was 41.1% (active).

In the case of `COc1cc2nc(N3CCN(C(=O)[C@@H]4CCCO4)CC3)nc(N)c2cc1OC`, the inhibition is 3.62%.

Consider `CCN1c2nc3c(C)cccn3c(=O)c2CC2(C(=O)N(C)C(=O)N(C)C2=O)C1C` (stereo not given), for which the inhibition is -4.29%.

For the molecule `Cc1ccc(-n2c(-c3ccc([N+](=O)[O-])cc3)nc3ccccc3c2=O)cc1`, the inhibition was 5.91%.

With `CCCCCCN=C(CC)c1c(O)n(CCCC)c(=O)[nH]c1=O`, the inhibition is -0.65%.

With `COc1cccc(N2C(=O)NC(=O)/C(=C\c3cn(C)c4ccccc34)C2=O)c1`, the inhibition was -0.1%.

For the molecule `O=C1NC(=O)N(CCc2ccc(F)cc2)C(=O)/C1=C/C=C/c1ccccc1`, the inhibition was -7.53%.

Turning to `N#CC1=C(N)Oc2c(c(=O)oc3ccccc23)C1c1ccccc1OC(=O)c1cccs1` (stereo not given), the inhibition is -8.89%.

Regarding `Cc1ccc(N2C(=O)NC(=O)C(CCc3ccncc3)(Cc3cccc(Cl)c3Cl)C2=O)cc1` (stereo not given), the inhibition was -2.83%.
